# Measured values taken from PubChem BioAssay.
# Experiments:
# [1] = test system: Human papillomavirus type 1a protein E7 (residues 44-93); experiment: small molecules binding HPV E7 44-93 – biochemical, small-molecule microarray, residues 44-93, 635 nm fluorescence, primary screen (AID 1108); settings: fluorescence 635 nm, higher = more signal;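 note: E7 fragment applied at 1 µg/mL in TBST for 1 h at 4 C; score combines spot fluorescence with its signal to noise ratio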
# [2] = hepatitis C replication reporter changes, two-sided – Huh7 cells, luciferase reporter, HCV replication inhibitor project, primary screen (AID 1109); settings: Huh7 HCV replicon luciferase reporter, 48 h; higher = more signal;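 note: huh7 hepatoma cells harbouring a luciferase neomycin HCV replicon reporter; luciferase luminescence as measure of HCV replicon replication; test concentration not given here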
# [3] = molecular target: Left-right determination factor 2 (Homo sapiens) (UniProt O00292); experiment: small molecules binding LEFTY2 protein – biochemical, small-molecule microarray, 635 nm fluorescence scan, primary screen (AID 1110); settings: higher = more signal
# [4] = molecular target: Calmodulin-1 (Homo sapiens) (UniProt P0DP23); experiment: small molecules binding calmodulin-1 with EGTA – biochemical, small-molecule microarray, Cy5-labelled CALM1, profiling panel (AID 1111); settings: Cy5-CALM1 binding fluorescence, higher = more signal;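 note: labelled calmodulin applied in Tris saline Tween buffer holding calcium plus EGTA and DTT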
# [5] = molecular target: Calmodulin-1 (Homo sapiens) (UniProt P0DP23); experiment: small molecules binding Ca-loaded calmodulin-1 – biochemical, small-molecule microarray, Cy5-labelled CALM1, plus calcium, artefact control for SMM control-protein annotation, profiling panel (AID 1112); settings: Cy5-CALM1 binding fluorescence, higher = more signal;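 note: score merges spot fluorescence with signal to noise from triplicate slides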
# [6] = probe aWnt5a binding to arrayed compounds – biochemical, biotinylated probe, 635/667 nm fluorescence, primary screen (AID 1113); settings: small-molecule microarray, higher = more signal;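 note: score merges 667 nm fluorescence intensity with signal-to-noise per printed feature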
# [7] = probe aShh binding to arrayed compounds – biochemical, biotinylated probe, 635/667 nm fluorescence, primary screen (AID 1114); settings: small-molecule microarray, higher = more signal;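 note: probe is biotin-labelled aShh protein from a stem cell growth factor screen; measures binding of labelled protein to compounds printed on the slide; score merges feature fluorescence at 667 nm with signal-to-noise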
# [8] = probe aNog binding to arrayed compounds – biochemical, biotinylated probe, 635/667 nm fluorescence, primary screen (AID 1115); settings: small-molecule microarray, higher = more signal;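 note: probe is biotinylated aNog protein used at 0.15 µg/mL for 1 h at 4 C; z-score combines 667 nm fluorescence of each spot with its signal to noise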
# [9] = molecular target: Torsin-1A-interacting protein 1 (Homo sapiens) (UniProt Q5JTV8); experiment: compound microarray binding of lysate hLAP1 – cell lysate, small-molecule microarray, COS7 lysate, 635/667 nm fluorescence, primary screen (AID 1116); settings: 635 nm fluorescence, higher = more signal
# [10] = molecular target: Alpha-bungarotoxin (Bungarus multicinctus) (UniProt P60615); experiment: compounds binding labelled alpha-BTX control protein – biochemical, small-molecule microarray, Alexa647 label, 635/667 nm fluorescence, artefact control for SMM control protein annotation, profiling panel (AID 1117); settings: alpha-BTX-A647 binding fluorescence, higher = more signal
# Chain of Alpha-bungarotoxin (Bungarus multicinctus) (P60615 whole entry, looked up): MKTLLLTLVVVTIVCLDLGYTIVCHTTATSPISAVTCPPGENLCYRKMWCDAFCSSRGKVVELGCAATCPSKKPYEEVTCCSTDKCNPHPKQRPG
# Chain of Torsin-1A-interacting protein 1 (Homo sapiens) (Q5JTV8 whole entry, looked up): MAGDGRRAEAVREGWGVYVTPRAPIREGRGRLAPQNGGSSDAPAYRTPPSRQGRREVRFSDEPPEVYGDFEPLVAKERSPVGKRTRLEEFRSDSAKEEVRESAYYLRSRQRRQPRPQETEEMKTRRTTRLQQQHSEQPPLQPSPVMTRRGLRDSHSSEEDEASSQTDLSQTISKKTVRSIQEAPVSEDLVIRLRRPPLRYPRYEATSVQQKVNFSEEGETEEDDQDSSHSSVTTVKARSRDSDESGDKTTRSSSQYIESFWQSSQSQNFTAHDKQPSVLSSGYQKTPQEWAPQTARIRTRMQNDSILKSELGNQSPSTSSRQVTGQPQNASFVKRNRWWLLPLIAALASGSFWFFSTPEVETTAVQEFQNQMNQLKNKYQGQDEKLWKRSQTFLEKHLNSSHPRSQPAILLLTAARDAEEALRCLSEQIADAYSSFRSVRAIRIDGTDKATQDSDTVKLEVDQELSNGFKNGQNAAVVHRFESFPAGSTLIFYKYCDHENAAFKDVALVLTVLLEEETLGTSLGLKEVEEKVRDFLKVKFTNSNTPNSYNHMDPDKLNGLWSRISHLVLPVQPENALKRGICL
# Chain of Left-right determination factor 2 (Homo sapiens) (O00292 whole entry, looked up): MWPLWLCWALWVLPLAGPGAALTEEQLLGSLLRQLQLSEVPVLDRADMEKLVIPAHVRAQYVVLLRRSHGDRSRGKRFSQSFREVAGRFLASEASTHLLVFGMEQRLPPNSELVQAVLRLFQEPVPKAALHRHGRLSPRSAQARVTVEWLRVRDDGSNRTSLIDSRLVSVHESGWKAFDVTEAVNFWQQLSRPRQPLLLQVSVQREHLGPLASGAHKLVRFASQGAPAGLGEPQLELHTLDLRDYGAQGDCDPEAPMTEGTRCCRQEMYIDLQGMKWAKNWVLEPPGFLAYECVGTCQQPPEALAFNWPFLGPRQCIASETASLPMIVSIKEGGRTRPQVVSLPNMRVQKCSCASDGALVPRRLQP
Compound,composite z-score [1],z-score [2],composite z-score [3],composite z-score [4],composite z-score [5],composite z-score [6],composite z-score [7],composite z-score [8],composite z-score [9],composite z-score [10]
CN(C)CCCC[C@@H]1NC(=O)[C@H]2C[C@@H](C(=O)NCCCCCN)[C@@H](c3cccc(OCCO)c3)N2C1=O,0.474,0.0761,0.669,2.22,1.51,0.233,0.351,0.863,2.53,1.44
CC(C)[Si](C#C[Si](C(C)C)(C(C)C)C(C)C)(O[C@H](C)c1cn(Cc2ccccc2)nn1)C(C)C,1.2,0.16,0.409,0.634,0.142,-0.0893,-0.221,-0.33,0.182,0.717
O=C1C2C=CC(C(O)COCc3ccccc3)N(Nc3ccc([N+](=O)[O-])cc3)C2C(=O)N1c1ccccc1 (stereo not given),1.44,-1.36,0.308,0.823,-0.432,0.0317,0.213,0.525,0.548,1.31
C=CCNC(=O)[C@H]1[C@@H]2C(=O)O[C@@H](c3ccccc3)[C@@H](c3ccccc3)N2[C@@H](c2ccc(O)cc2)[C@]12C(=O)Nc1ccc(C#CCCO)cc12,-0.336,0.142,0.185,-0.314,0.107,-0.124,0.0982,-0.161,-0.428,-0.503
O=C1NC(=O)C2C1C=CC(C(O)C=Cc1ccc([N+](=O)[O-])cc1)N2Nc1ccc(Cl)cc1Cl (stereo not given),0.0788,0.498,0.0391,2.14,0.713,-0.031,0.317,0.0884,1.52,1.49
COc1ccc([Si](C)(C)[C@@H]2[C@@H](CC(=O)N3CCC[C@H]3CO)O[C@]3(C(=O)N(Cc4cccc(I)c4)c4ccccc43)[C@H]2C)cc1,1.32,-2.72,1.39,0.374,0.935,0.116,-0.138,-0.0173,1.62,0.181
CC(C)(C)OC(=O)CC[C@]1(C(N)=O)N=C(c2ccc(OCCCO)cc2)O[C@H]1c1ccccc1,-0.0059,0.666,-0.23,2.64,1.66,0.116,0.707,1.36,3.07,2.12
O=C1C2C=CC(C(O)c3cc(C(F)(F)F)cc(C(F)(F)F)c3)N(Nc3ccccc3)C2C(=O)N1c1ccccc1 (stereo not given),1.44,-0.761,-0.457,0.925,0.388,-0.0425,-0.358,0.341,1.07,0.63
CN1C(=O)C2C=CC(C(O)c3ccccc3)N(N3CCCCC3)C2C1=O (stereo not given),0.876,-0.379,-0.203,0.0777,-0.102,0.28,0.108,-0.52,0.411,0.464
C=C(CCCC)/C(=C/C[C@H](OC(=O)c1ccncc1)c1ccc(OCCO)cc1)c1cc(C(=O)OC)ccc1OC,1.09,-2.01,0.318,0.226,0.176,0.0491,0.216,-0.158,1.26,0.378
COc1ccccc1CN1C(=O)c2ccccc2[C@@]2(Cc3ccccc3N(CCCN(C)C)C2=O)[C@@H]1c1ccc(CO)cc1,-0.0362,-1.86,0.524,-0.0574,-0.688,-0.165,-0.282,-0.273,0.0163,-0.94
NC(=O)NCC#Cc1ccc2c(c1)[C@]1(C(=O)N2)[C@H](C(=O)O)[C@H]2C(=O)O[C@H](c3ccccc3)[C@H](c3ccccc3)N2[C@@H]1c1ccc(O)cc1,0.443,-0.539,-0.317,1.6,0.717,0.216,0.346,1.61,0.412,1.5
COc1ccc([Si](C)(C)[C@H]2[C@H](CCn3cc([C@H](O)c4ccccc4)nn3)O[C@@]3(C(=O)N(C)c4ccccc43)[C@@H]2C)cc1,-0.455,-2.37,-0.759,0.418,0.947,-0.119,-0.0793,-0.266,-0.773,-0.909
COCCOC(=O)N1C(=O)[C@@]2(c3ccccc31)[C@H](C(=O)N1CCCCCCC1)[C@H]1C(=O)O[C@H](c3ccccc3)[C@H](c3ccccc3)N1[C@@H]2c1ccc(OCCO)cc1,1.63,-2.07,1.91,3.2,1.76,1.65,3.65,3.67,5.73,4.02
COCC(=C=CC[C@@H](O)c1ccc(OCCO)cc1)C[C@@H](O)c1ccccn1,0.518,-1.24,0.33,-0.336,-0.125,0.0173,0.227,-0.0184,0.407,0.338
OCCCC1=CC(C2CC2)N(Cc2cccc(OC(F)(F)F)c2)CC1 (stereo not given),-0.928,-1.32,-0.119,-0.968,0.115,-0.178,-0.321,-0.641,1,-0.478
[N-]=[N+]=NCc1ccccc1C[C@@]1(C(=O)NCC(O)CO)N=C(c2ccc(OCCCO)cc2)O[C@@H]1c1ccccc1 (stereo not given in full),1.03,-1.41,-1.38,0.899,1.25,-0.0285,0.156,0.723,1.01,0.183
COc1ccc(-c2cc3c(c(Cc4ccccc4)n2)[Si](C(C)C)(C(C)C)OC3)cn1,-0.864,-0.421,-0.0979,-0.646,0.0817,-0.13,-0.0849,-0.0855,-0.0516,-0.26

Compound,composite z-score [1],z-score [2],composite z-score [3],composite z-score [4],composite z-score [5],composite z-score [6],composite z-score [7],composite z-score [8],composite z-score [9],composite z-score [10]
C#CCN(C/C=C/c1ccccc1)[C@H](CO)c1ccccc1,-0.414,-1.74,0.171,-0.653,-0.472,-0.0919,-0.262,-0.326,-0.0349,-0.0338
COc1cc(OC)c(C(O)C2C=CC3C(=O)NC(=O)C3N2Nc2ccccn2)cc1Br (stereo not given),0.19,0.742,0.586,0.0037,-0.107,-0.0684,-0.0769,-0.461,1.17,0.484
COCCOC(=O)N1C(=O)[C@@]2(c3cc(C#CCCO)ccc31)[C@H](c1ccc(O)cc1)N1[C@H](c3ccccc3)[C@H](c3ccccc3)OC(=O)[C@H]1[C@@H]2C(=O)N1CCN(c2ncccn2)CC1,1.17,-0.305,0.613,1.42,0.374,0.594,0.918,2.56,1.68,1.47
CCOC(=O)[C@H]1C/C=C/C[C@H](C(=O)OCC)C(=O)O[C@H]2[C@@H](OC)O[C@H](CO)[C@@H](OC(=O)c3ccc(Br)cc3)[C@@H]2OC1=O,0.215,-2.74,0.466,0.389,0.502,-0.0704,0.134,0.0795,0.863,0.369
CN(C)CCCCCCNC(=O)[C@@H]1C[C@@H]2C(=O)N[C@@H](CCCC[N+](C)(C)C)C(=O)N2[C@@H]1c1ccc(O)cc1,-1.27,1.61,0.839,-1.01,-0.702,-0.216,-0.358,-0.277,0.964,0.257
C[N+](C)(C)CCCCCCNC(=O)[C@H]1C[C@H]2C(=O)N[C@@H](Cc3ccccc3)C(=O)N2[C@H]1c1cccc(OCCO)c1,0.658,0.487,0.642,-0.96,-1.03,-0.184,-0.243,-0.234,0.944,-0.049
O=C1C2C=CC(C(O)c3ccc(F)cc3)N(Nc3ccc([N+](=O)[O-])cc3)C2C(=O)N1c1ccccc1 (stereo not given),0.883,-1.03,-0.424,1.76,0.554,0.155,0.294,0.0676,0.733,1.76
CC(c1ccccc1)C(O)C1C=CC2C(=O)N(c3ccccc3)C(=O)C2N1Nc1ccccc1 (stereo not given),1.5,-2.44,-0.0093,1.5,0.993,-0.0758,-0.0702,1.44,1.11,1.98
COC(=O)c1c(CC[C@@H](CO)NC(=O)N[C@H](Cc2ccccc2)Cn2cc(-c3ccccn3)nn2)oc(C(C)=O)c1C(=O)OC,0.538,-0.563,-0.0385,0.475,-0.556,-0.124,-0.304,-0.158,1.79,1.08
CCC(CC)C(O)C1C=CC2C(=O)N(c3ccccc3)C(=O)C2N1Nc1ccccc1 (stereo not given),1.29,0.372,0.0874,1.58,0.415,0.216,-0.16,2.01,0.671,1.02
C=CC[C@]1(C(N)=O)COC(c2ccc(OCCCO)cc2)=N1,-0.287,-0.243,0.237,-0.257,-0.296,-0.0899,-0.0793,0.0519,0.837,1.37
CCCCCN1CC=CC23O[C@@H]4C=CCOC(=O)[C@@H]4[C@H]2C(=O)N(C(C)CO)[C@@H]3C1=O (stereo not given in full),-0.967,1.01,-1.39,-0.0225,-0.0583,-0.176,-0.0146,1.04,-0.901,-0.394
COC(=O)[C@@]1(Cc2ccc(F)cc2)[C@H]2c3cc(C(=O)N(C)C)n(Cc4cc(C)n(C)n4)c3C[C@H]2CN1C(=O)c1ccccc1,0.923,0.107,-0.476,2.43,0.669,0.418,-0.0324,1.82,2.58,0.42
COCCCNC(=O)[C@@H]1c2ccccc2C(=O)N(Cc2ccccc2)[C@H]1c1ccc(CO)cc1,0.364,-0.719,0.221,-0.448,0.004,0.0215,0.131,-0.69,1.32,-0.222
C=C(CCCC)C(=O)CC[C@H](OC(=O)c1cccnc1)c1ccc(OCCO)cc1,-0.574,-3.61,-0.327,-0.556,-0.736,-0.0455,0.296,0.406,0.656,0.551
CCCCCCc1nc(-c2ccc(-c3ccc(Cl)c(Cl)c3)o2)c(C)c2c1[Si](C(C)C)(C(C)C)OC2,-0.121,-1.46,-0.127,0.18,0.45,-0.124,-0.123,-0.124,-0.196,0.354
CO[C@H]1O[C@H](CO)[C@@H](OC(=O)Nc2ccccc2-c2ccccc2)[C@H](OC(=O)Nc2ccccc2-c2ccccc2)[C@@H]1OC(=O)Nc1ccccc1-c1ccccc1,0.538,-1.77,0.292,1.74,0.459,-0.0196,-0.0769,0.799,0.146,0.818
COc1ccc(C(O)C2C=CC3C(=O)N(C)C(=O)C3N2NC(=O)OC(C)(C)C)c2ccccc12 (stereo not given),1.5,-1.45,-0.107,1.56,0.47,0.246,0.275,1.8,0.163,1.17
